# Assay outcomes: PubChem, National Center for Advancing Translational Sciences (NCATS)
# Gal4-VP16 FLuc: counter-screen for ROR gamma inhibitors: Gal4-VP16 reporter. Potency, µM (highest dose often 53.6 µM), inactives show top-dose activity, negative = inhibition, most hits filed as inhibitors. 3.5% of 310,000 active. AID 2546. Drosophila S2 Gal4-VP16 UAS-luciferase, luminescence, 20 h;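 further: Gal4-VP16 expression switched on by copper sulfate through the metallothionein promoter; on the % scale 0 is the no-effect control and ±100 the full control effect; nearly all actives have a fitted effect of over 50% in size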
# RORgamma inh: ROR gamma (mouse) transcription inhibition | P51450 | Drosophila S2 Gal4-RORgamma UAS-luciferase reporter, 20 h | Potency, µM (titrated, usually from 53.6 µM), for inactives: at the highest dose activity change, negative = inhibition, most hits filed as inhibitors | 5.4% of 310,000 active; further: on the % scale 0 is the no-effect control and ±100 the full control effect; nearly all actives have a fitted effect of over 60% in size
# Target sequence (P51450 whole entry, looked up, the tested form may be a part): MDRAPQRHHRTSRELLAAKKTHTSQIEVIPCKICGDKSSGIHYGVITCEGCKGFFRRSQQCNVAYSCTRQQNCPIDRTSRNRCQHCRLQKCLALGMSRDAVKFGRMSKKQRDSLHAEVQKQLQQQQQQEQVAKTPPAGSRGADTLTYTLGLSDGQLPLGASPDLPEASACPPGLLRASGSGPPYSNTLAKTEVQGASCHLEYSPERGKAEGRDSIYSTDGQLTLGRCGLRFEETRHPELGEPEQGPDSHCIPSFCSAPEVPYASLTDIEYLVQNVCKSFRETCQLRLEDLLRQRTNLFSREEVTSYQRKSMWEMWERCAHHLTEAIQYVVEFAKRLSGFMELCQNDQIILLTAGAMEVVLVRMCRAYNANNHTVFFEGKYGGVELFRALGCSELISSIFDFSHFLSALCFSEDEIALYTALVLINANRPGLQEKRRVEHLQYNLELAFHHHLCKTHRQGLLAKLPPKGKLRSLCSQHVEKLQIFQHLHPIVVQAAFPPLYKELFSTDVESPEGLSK
#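 A Gal4/UAS one-hybrid system in insect cells: metallothionein-promoter Gal4–ROR gamma fusion plus Photinus luciferase reporter. Copper sulfate 700 uM final, 20 hr ambient incubation, luminescent detection after 10 min with reagent.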
# KB-3-1 tox: KB-3-1 parental cell cytotoxicity. Potency, µM (doses to about 46.1 µM), hits mostly cytotoxic. KB-3-1 viability, CellTiter-Glo ATP luminescence, 72 h. 1.4% of 400,000 active. AID 1347075; further: on the % scale 0 is the no-effect control and ±100 the full control effect; nearly all actives have a fitted effect of over 60% in size
#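 Parental KB-3-1 adenocarcinoma cells in phenol-red-free DMEM with 10% FBS were pin-treated with compounds at several concentrations, incubated 72 h at 37 °C, and viability read by CellTiter-Glo luminescence; concentration-effect curves were fitted after normalization.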
# SW480 rerep: inducers of DNA re-replication in SW480 colon cancer cells; 1.8% of 340,000 active; AID 624297; SW480 DNA re-replication, Hoechst DNA content imaging, 48 h; Potency, µM (doses to about 46.1 µM), inactives show at the top dose re-replication activation, hits mostly activators; further: % of control where 0% means no effect; nearly all actives have a fitted effect of over 55% in size
#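 Image-based read-out: total Hoechst fluorescence of nuclei (405 nm excitation, 500-530 nm emission), with hits raising the fraction of high-intensity nuclei. SW480 colon cells incubated 48 hr with compounds at 37 C.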
# MCF10A rereplic: DNA re-replication induction in MCF 10a cells | MCF 10A DNA re-replication, Hoechst nuclear intensity, 48 h | Potency, µM (top dose mostly 46.1 µM), for inactives: top-dose activity, positive = re-replication, most hits filed as activators | 2.9% of 350,000 active; further: % of control where 0% means no effect; nearly all actives have a fitted effect of over 50% in size
# KB-V1 cytotox: KB-V1 MDR subline cytotoxicity | KB-V1 MDR cells viability, CellTiter-Glo, 72 h | Potency, µM (top dose mostly 46.1 µM), hits mostly cytotoxic | 3.4% of 400,000 active | AID 1347076; further: on the % scale 0 is the no-effect control and ±100 the full control effect; nearly all actives have a fitted effect of over 60% in size
#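 Cytotoxicity toward P-gp-expressing KB-V1 cells was determined as loss of CellTiter-Glo luminescence after 72 h at 37 degrees C. Compounds were tested in quantitative HTS format across a concentration range, with curves fitted to normalized data.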
# * hit, by the source's call; i = inactive; ? = inconclusive; nt = no result shown; [ ] = remark or other dose. In the library only some 10% were active in any assay of this set; here they are far more common. The call rests on the fitted dose curve; in most records, active means well fitted curve in the direction sought with a large enough effect; inconclusive means small, poorly fitted or top-dose-only effect, or another doubt; inactive means no such curve, though single readings can be large; an effect the other way counts as inactive or inconclusive. Potency means the concentration at half of the fitted maximal effect.
SMILES,Gal4-VP16 FLuc,RORgamma inh,KB-3-1 tox,SW480 rerep,MCF10A rereplic,KB-V1 cytotox
CCOc1ccccc1C(=O)N(Cc1cc(OC)c(OC)c(OC)c1)c1ccccn1,nt,nt,i,nt,nt,?
O=C(CCCn1c(=S)[nH]c2cc3c(cc2c1=O)OCO3)N1CCN(c2ccccc2F)CC1,7.94µM*,12.6µM*,i,?,21.9%,16.4µM*
CSc1ccc(S(=O)(=O)N2CCC(C(=O)NC3CC3)CC2)cc1,-3.4%,7.9%,i,-5.9%,-0.5%,i
O=C1C(Cc2ccc(O)cc2)NC(=S)N1C1CCCCC1 (centres undefined),-15.7%,7.3%,i,-3.9%,1.1%,i
CN(C)c1oc(-c2ccccc2Cl)nc1P(=O)(c1ccccc1)c1ccccc1,-0.2%,-30.6%,?,?,18.4µM*,7.31µM*
COc1ccc(-n2c(=O)cnc3cnc(N4CCOCC4)nc32)cc1,-15.7%,5.2%,nt,nt,nt,nt
COc1ccccc1COC(=O)Nc1c(C)nn(C)c1Cl,-1.2%,37.0%,i,-4.1%,8.6%,23.1µM*
COc1ccc(NC(=O)/C(C#N)=C\c2ccc(-c3cccc(C(=O)O)c3C)o2)cc1,?,3.98µM*,i,-0.2%,7.1%,i
O=C(CN1CCN(Cc2ccccc2)CC1)N/N=C/C=C/c1ccccc1[N+](=O)[O-],-3.2%,-9.8%,i,25.1%,18.3%,i
CC(=O)OC(/C(O)=C(\C#N)c1nc2ccccc2[nH]1)c1ccccc1 (centres undefined),?,14.1µM*,i,-2.0%,-3.8%,i
Cc1ccc(-n2nc3c(=O)n(C(C)C(=O)NCc4ccccc4C)nc(C)c3c2C)cc1 (centres undefined),nt,nt,14.6µM*,nt,nt,i
CC1CCCCN1S(=O)(=O)c1ccc(S(=O)(=O)N2CCCC2)cc1 (centres undefined),3.6%,3.2%,i,-0.9%,5.4%,i
O=C(CCCc1nc(-c2ccccc2)no1)Nc1cccnc1,?,-16.6%[10 µM],i,-7.4%,0.4%,i
COc1cccc(N2CC(=O)Nc3c(oc4nc(-c5ccccc5)cc(C)c34)C2=O)c1,-10.6%,-5.6%,i,0.3%,4.7%,i
CN(C)c1ccc(C(=O)Nc2nnc(-c3ccc(Cl)cc3)o2)cc1,0.501µM*,0.501µM*,?,-1.0%,?,i
Oc1ccc(C[C@H]2CNC(=S)N2CC2CCCN2C[C@H](Cc2ccc(O)cc2)N2C[C@H](Cc3ccc(O)cc3)N(CC3CCCCCC3)C2=S)cc1 (some centres undefined),nt,nt,20.6µM*,?,10.3µM*,?
O=[N+]([O-])c1ccc(SNc2ccccc2)c([N+](=O)[O-])c1,nt,nt,i,-1.6%,26.7%,23.1µM*
COc1cc(C2NC(=O)NC(c3ccccc3)=C2C(C)=O)ccc1OCC#N (centres undefined),-12.6%,20.8%,i,11.2%,1.7%,i
Cc1cc2nc(/C(C#N)=C/c3ccncc3)[nH]c2cc1C,0.3%,-14.8%,i,13µM*,23.1µM*,i
COc1ccc(N2CCN(C(=O)c3nn(-c4ccc(C)cc4)c(=O)n(C)c3=O)CC2)cc1,nt,nt,i,nt,nt,i
CSc1nc(=NC(C)=O)ss1,-19.2%,3.16µM*,i,-6.3%[9.22 µM],28.7%,i
Cc1noc(/C=C/c2cccnc2)c1[N+](=O)[O-],15.8µM*,10µM*,20.6µM*,?,?,i
Cc1ccccc1NC(=O)Cn1nnc(C(=O)NCc2cccs2)c1N,nt,nt,3.26µM*,nt,nt,i
CNC(=S)N1N=C(c2ccccc2)CC1c1ccccc1Cl (centres undefined),-9.3%,17.8µM*,?,9.8%,?,i
O=C(c1cccc(F)c1)N1CCc2ccccc21,-1.1%,-41.6%,i,1.4%,0.184µM*,i
SMILES,Gal4-VP16 FLuc,RORgamma inh,KB-3-1 tox,SW480 rerep,MCF10A rereplic,KB-V1 cytotox
CC1(c2ccc(OC(F)F)cc2)NC(=O)N(CC(=O)Nc2cccc(S(N)(=O)=O)c2)C1=O (centres undefined),4.3%,-1.9%,i,-17.5%,-0.1%,i
S=C(Nc1ccccc1Cl)N1CCCC1,-24.5%,0.6%,i,-55.5%,4.0%,i
Cc1cccc(OCc2nc(-c3ccccn3)n[nH]2)c1,2.82µM*,1.58µM*,i,?,28.2%,?
O=C(c1ccccc1)c1ccc(C(=O)N2CCOCC2)cc1,0.5%,0.0%[10 µM],i,1.4%[9.22 µM],0.1%,i
CN1c2ccccc2C(=O)NC1c1ccc(Cl)cc1 (centres undefined),-12.0%,14.7%,i,37.5%,1.6%,i
COc1ccc(C2CC(c3ccc(Cl)cc3)Nc3nc(NC(=O)c4ccco4)nn32)cc1 (centres undefined),0.159µM*,0.708µM*,i,2.6%,?,i
COc1ccc(S(=O)(=O)N2CCC3(CC2)OCCN3S(=O)(=O)c2c(C)cc(C)cc2C)cc1,nt,nt,i,3.7%,-1.9%,i
CCOC(=O)C1(C)CCCN1C(=O)c1csnn1 (centres undefined),nt,nt,i,nt,nt,i
Cc1cccc(/N=C/c2nc(-c3ccccc3Br)oc2O)n1,-1.0%,-44.2%,i,4.11µM*,-17.5%,i
Cc1cncc(NCc2cccc(Cl)c2)n1,nt,nt,i,nt,nt,i
O=c1c(O)cc(C2Oc3cc(O)cc(O)c3CC2O)cc2c(C3Oc4cc(O)cc(O)c4CC3O)cc(O)c(O)c12 (centres undefined),-26.6%,-6.8%,nt,nt,nt,nt
O=C1/C(=C\c2ccc(Cl)cc2)CCC1CNc1ccc(Cl)cc1 (centres undefined),nt,nt,i,?,5.8µM*,i
Cc1ccc(NC(=O)CN2C(=O)c3ccccc3S2(=O)=O)cc1C,?,-40.7%,i,-4.4%,?,i
CC(C)(C)c1ccc(C(=O)N2CCNCC2)cc1,-2.4%,-23.1%,i,-6.8%,8.0%,i
